Measured values reported in article PMC11062922 (Nature Chemical Biology, 2023).
Where two headings read alike, the source gives them in different places.

How the values were obtained:
[1] = system: MAP4K2; settings: read-out: apparent Kd, n = 1
[2] = system: MARK3; settings: read-out: apparent Kd, n = 1
[3] = compound concentrations:100 nM and 1000 nM (sheet 'Lestaurtinib' of Supplementary Table 1),run:Lestaurtinib_02364_R3,Plate:MR002
[4] = compound concentrations:100 nM and 1000 nM (sheet 'Lestaurtinib' of Supplementary Table 1),run:Lestaurtinib_02367_R2,Plate:MR003
[5] = compound concentrations:100 nM and 1000 nM (sheet 'Lestaurtinib' of Supplementary Table 1),run:Lestaurtinib_02381_R1,Plate:MR004
[6] = compound concentrations:100 nM and 1000 nM (sheet 'Lestaurtinib' of Supplementary Table 1),run:Lestaurtinib_02407_R1,Plate:MR005
[7] = compound concentrations:100 nM and 1000 nM (sheet 'Lestaurtinib' of Supplementary Table 1),run:Lestaurtinib_02407_R2,Plate:MR005
[8] = compound concentrations:100 nM and 1000 nM (sheet 'Lestaurtinib' of Supplementary Table 1),run:Lestaurtinib_02422_R1,Plate:MR006
[9] = compound concentrations:100 nM and 1000 nM (sheet 'Lestaurtinib' of Supplementary Table 1),run:Lestaurtinib_02422_R2,Plate:MR006
[10] = compound concentrations:100 nM and 1000 nM (sheet 'Lestaurtinib' of Supplementary Table 1),run:Lestaurtinib_02437_R3,Plate:MR007
[11] = compound concentrations:100 nM and 1000 nM (sheet 'Lestaurtinib' of Supplementary Table 1),run:Lestaurtinib_02438_R1,Plate:MR008
[12] = compound concentrations:100 nM and 1000 nM (sheet 'Lestaurtinib' of Supplementary Table 1),run:Lestaurtinib_02438_R2,Plate:MR008

## Lestaurtinib
[1]; [3]
  potency estimated from few doses: 260 nM
[1]; [4]
  potency estimated from few doses: 163 nM
[1]; [5]
  potency estimated from few doses: 163 nM
[1]; compound concentrations:100 nM and 1000 nM (sheet 'Lestaurtinib' of Supplementary Table 1),run:Lestaurtinib_02381_R3,Plate:MR004
  potency estimated from few doses: 229 nM
[1]; [6]
  potency estimated from few doses: 134 nM
[1]; [7]
  potency estimated from few doses: 149 nM
[1]; compound concentrations:100 nM and 1000 nM (sheet 'Lestaurtinib' of Supplementary Table 1),run:Lestaurtinib_02407_R3,Plate:MR005
  potency estimated from few doses: 180 nM
[1]; [8]
  potency estimated from few doses: 191 nM
[1]; [9]
  potency estimated from few doses: 261 nM
[1]; compound concentrations:100 nM and 1000 nM (sheet 'Lestaurtinib' of Supplementary Table 1),run:Lestaurtinib_02422_R3,Plate:MR006
  potency estimated from few doses: 163 nM
[1]; [10]
  potency estimated from few doses: 29.8 nM
[1]; [11]
  potency estimated from few doses: 151 nM
[1]; [12]
  potency estimated from few doses: 277 nM
[1]; compound concentrations:100 nM and 1000 nM (sheet 'Lestaurtinib' of Supplementary Table 1),run:Lestaurtinib_02473_R1,Plate:MR010
  potency estimated from few doses: 197 nM
[1]; compound concentrations:100 nM and 1000 nM (sheet 'Lestaurtinib' of Supplementary Table 1),run:Lestaurtinib_02473_R2,Plate:MR010
  potency estimated from few doses: 202 nM
[1]; compound concentrations:100 nM and 1000 nM (sheet 'Lestaurtinib' of Supplementary Table 1),run:Lestaurtinib_02482_R2,Plate:MR011
  potency estimated from few doses: 222 nM
[1]; compound concentrations:100 nM and 1000 nM (sheet 'Lestaurtinib' of Supplementary Table 1),run:Lestaurtinib_02487_R2,Plate:MR012
  potency estimated from few doses: 182 nM
[1]; compound concentrations:100 nM and 1000 nM (sheet 'Lestaurtinib' of Supplementary Table 1),run:Lestaurtinib_02487_R3,Plate:MR012
  potency estimated from few doses: 244 nM
[1]; compound concentrations:100 nM and 1000 nM (sheet 'Lestaurtinib' of Supplementary Table 1),run:Lestaurtinib_02496_R1,Plate:MR013
  potency estimated from few doses: 231 nM
[1]; compound concentrations:100 nM and 1000 nM (sheet 'Lestaurtinib' of Supplementary Table 1),run:Lestaurtinib_02566_R1,Plate:MR014
  potency estimated from few doses: 259 nM
[1]; compound concentrations:100 nM and 1000 nM (sheet 'Lestaurtinib' of Supplementary Table 1),run:Lestaurtinib_02566_R2,Plate:MR014
  potency estimated from few doses: 180 nM
[1]; compound concentrations:100 nM and 1000 nM (sheet 'Lestaurtinib' of Supplementary Table 1),run:Lestaurtinib_02566_R3,Plate:MR014
  potency estimated from few doses: 159 nM
[1]; compound concentrations:100 nM and 1000 nM (sheet 'Lestaurtinib' of Supplementary Table 1),run:Lestaurtinib_02572_R1,Plate:MR015
  potency estimated from few doses: 196 nM
[1]; compound concentrations:100 nM and 1000 nM (sheet 'Lestaurtinib' of Supplementary Table 1),run:Lestaurtinib_02572_R3,Plate:MR015
  potency estimated from few doses: 235 nM
[1]; compound concentrations:100 nM and 1000 nM (sheet 'Lestaurtinib' of Supplementary Table 1),run:Lestaurtinib_02577_R1,Plate:MR016
  potency estimated from few doses: 199 nM
[1]; compound concentrations:100 nM and 1000 nM (sheet 'Lestaurtinib' of Supplementary Table 1),run:Lestaurtinib_02577_R3,Plate:MR016
  potency estimated from few doses: 131 nM
[1]; compound concentrations:100 nM and 1000 nM (sheet 'Lestaurtinib' of Supplementary Table 1),run:Lestaurtinib_02584_R3,Plate:MR017
  potency estimated from few doses: 245 nM
[1]; compound concentrations:100 nM and 1000 nM (sheet 'Lestaurtinib' of Supplementary Table 1),run:Lestaurtinib_02601_R2,Plate:MR018
  potency estimated from few doses: 153 nM
[1]; compound concentrations:100 nM and 1000 nM (sheet 'Lestaurtinib' of Supplementary Table 1),run:Lestaurtinib_02606_R1,Plate:MR019
  potency estimated from few doses: 184 nM
[1]; compound concentrations:100 nM and 1000 nM (sheet 'Lestaurtinib' of Supplementary Table 1),run:Lestaurtinib_02606_R2,Plate:MR019
  potency estimated from few doses: 278 nM
[1]; compound concentrations:100 nM and 1000 nM (sheet 'Lestaurtinib' of Supplementary Table 1),run:Lestaurtinib_02606_R3,Plate:MR019
  potency estimated from few doses: 191 nM
[1]; compound concentrations:100 nM and 1000 nM (sheet 'Lestaurtinib' of Supplementary Table 1),run:Lestaurtinib_02724_R1,Plate:MR021
  potency estimated from few doses: 279 nM
[1]; compound concentrations:100 nM and 1000 nM (sheet 'Lestaurtinib' of Supplementary Table 1),run:Lestaurtinib_02724_R2,Plate:MR021
  potency estimated from few doses: 279 nM
[1]; compound concentrations:100 nM and 1000 nM (sheet 'Lestaurtinib' of Supplementary Table 1),run:Lestaurtinib_02724_R3,Plate:MR021
  potency estimated from few doses: 269 nM
[1]; compound concentrations:100 nM and 1000 nM (sheet 'Lestaurtinib' of Supplementary Table 1),run:Lestaurtinib_02741_R1,Plate:MR023
  potency estimated from few doses: 191 nM
[1]; compound concentrations:100 nM and 1000 nM (sheet 'Lestaurtinib' of Supplementary Table 1),run:Lestaurtinib_02741_R3,Plate:MR023
  potency estimated from few doses: 237 nM
[1]; compound concentrations:100 nM and 1000 nM (sheet 'Lestaurtinib' of Supplementary Table 1),run:Lestaurtinib_02748_R2,Plate:MR024
  potency estimated from few doses: 289 nM
[1]; compound concentrations:100 nM and 1000 nM (sheet 'Lestaurtinib' of Supplementary Table 1),run:Lestaurtinib_02752_R2,Plate:MR025
  potency estimated from few doses: 134 nM
[1]; compound concentrations:100 nM and 1000 nM (sheet 'Lestaurtinib' of Supplementary Table 1),run:Lestaurtinib_02752_R3,Plate:MR025
  potency estimated from few doses: 136 nM
[1]; compound concentrations:100 nM and 1000 nM (sheet 'Lestaurtinib' of Supplementary Table 1),run:Lestaurtinib_02765_R2,Plate:MR026
  potency estimated from few doses: 199 nM
[1]; compound concentrations:100 nM and 1000 nM (sheet 'Lestaurtinib' of Supplementary Table 1),run:Lestaurtinib_02765_R3,Plate:MR026
  potency estimated from few doses: 158 nM
[1]; compound concentrations:100 nM and 1000 nM (sheet 'Lestaurtinib' of Supplementary Table 1),run:Lestaurtinib_02766_R2,Plate:MR027
  potency estimated from few doses: 220 nM
[1]; compound concentrations:100 nM and 1000 nM (sheet 'Lestaurtinib' of Supplementary Table 1),run:Lestaurtinib_02766_R3,Plate:MR027
  potency estimated from few doses: 231 nM
[1]; compound concentrations:100 nM and 1000 nM (sheet 'Lestaurtinib' of Supplementary Table 1),run:Lestaurtinib_02768_R1,Plate:MR028
  potency estimated from few doses: 190 nM
[1]; compound concentrations:100 nM and 1000 nM (sheet 'Lestaurtinib' of Supplementary Table 1),run:Lestaurtinib_02768_R3,Plate:MR028
  potency estimated from few doses: 196 nM
[1]; compound concentrations:100 nM and 1000 nM (sheet 'Lestaurtinib' of Supplementary Table 1),run:Lestaurtinib_02795_R1,Plate:MR022
  potency estimated from few doses: 199 nM
[1]; compound concentrations:100 nM and 1000 nM (sheet 'Lestaurtinib' of Supplementary Table 1),run:Lestaurtinib_02795_R2,Plate:MR022
  potency estimated from few doses: 146 nM
[1]; compound concentrations:100 nM and 1000 nM (sheet 'Lestaurtinib' of Supplementary Table 1),run:Lestaurtinib_02795_R3,Plate:MR022
  potency estimated from few doses: 377 nM
[1]; compound concentrations:100 nM and 1000 nM (sheet 'Lestaurtinib' of Supplementary Table 1),run:Lestaurtinib_02802_R3,Plate:MR029
  potency estimated from few doses: 290 nM
[1]; compound concentrations:100 nM and 1000 nM (sheet 'Lestaurtinib' of Supplementary Table 1),run:Lestaurtinib_02896_R2,Plate:MR030
  potency estimated from few doses: 215 nM
[1]; compound concentrations:100 nM and 1000 nM (sheet 'Lestaurtinib' of Supplementary Table 1),run:Lestaurtinib_03172_R2,Plate:MR031
  potency estimated from few doses: 295 nM
[1]; compound concentrations:100 nM and 1000 nM (sheet 'Lestaurtinib' of Supplementary Table 1),run:Lestaurtinib_03172_R3,Plate:MR031
  potency estimated from few doses: 235 nM
[1]; compound concentrations:100 nM and 1000 nM (sheet 'Lestaurtinib' of Supplementary Table 1),run:Lestaurtinib_03252_R1,Plate:MR032
  potency estimated from few doses: 130 nM
[1]; compound concentrations:100 nM and 1000 nM (sheet 'Lestaurtinib' of Supplementary Table 1),run:Lestaurtinib_03260_R1,Plate:MR033
  potency estimated from few doses: 372 nM
[1]; compound concentrations:100 nM and 1000 nM (sheet 'Lestaurtinib' of Supplementary Table 1),run:Lestaurtinib_03260_R3,Plate:MR033
  potency estimated from few doses: 228 nM
[2]; compound concentrations:100 nM and 1000 nM (sheet 'Lestaurtinib' of Supplementary Table 1),run:Lestaurtinib_02364_R1,Plate:MR002
  potency estimated from few doses: 132 nM
[2]; [3]
  potency estimated from few doses: 180 nM
[2]; compound concentrations:100 nM and 1000 nM (sheet 'Lestaurtinib' of Supplementary Table 1),run:Lestaurtinib_02367_R1,Plate:MR003
  potency estimated from few doses: 92.8 nM
[2]; [4]
  potency estimated from few doses: 160 nM
[2]; [5]
  potency estimated from few doses: 132 nM
[2]; compound concentrations:100 nM and 1000 nM (sheet 'Lestaurtinib' of Supplementary Table 1),run:Lestaurtinib_02381_R2,Plate:MR004
  potency estimated from few doses: 167 nM
[2]; [6]
  potency estimated from few doses: 160 nM
[2]; [7]
  potency estimated from few doses: 151 nM
[2]; [8]
  potency estimated from few doses: 169 nM
[2]; [9]
  potency estimated from few doses: 52.3 nM
[2]; compound concentrations:100 nM and 1000 nM (sheet 'Lestaurtinib' of Supplementary Table 1),run:Lestaurtinib_02437_R1,Plate:MR007
  potency estimated from few doses: 151 nM
[2]; compound concentrations:100 nM and 1000 nM (sheet 'Lestaurtinib' of Supplementary Table 1),run:Lestaurtinib_02437_R2,Plate:MR007
  potency estimated from few doses: 133 nM
[2]; [10]
  potency estimated from few doses: 23.2 nM
[2]; [11]
  potency estimated from few doses: 196 nM
[2]; [12]
  potency estimated from few doses: 160 nM
[2]; compound concentrations:100 nM and 1000 nM (sheet 'Lestaurtinib' of Supplementary Table 1),run:Lestaurtinib_02443_R1,Plate:MR009
  potency estimated from few doses: 202 nM
[2]; compound concentrations:100 nM and 1000 nM (sheet 'Lestaurtinib' of Supplementary Table 1),run:Lestaurtinib_02443_R2,Plate:MR009
  potency estimated from few doses: 181 nM
